Source: PubChem BioAssay AID1159580 (chemical genetic matrix, 2015)
Screen size: about 5,500 compounds; about 2,000 (36%) were called active. Inconclusive results (about 18%) are left out. Rule as the data show it: active = normalized growth mostly below about 0.91 (no sharp cut-off); inconclusive = no clear call, values can overlap the other calls; inactive = mostly above about 0.92. This is one part of the list.

Assay: chemical genetic growth profiling, strain panel (AID 1159580);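 also: tested at 20 µM; growth read once vehicle control cultures reached saturation at 30 °C; 1 = growth at the plate median or of vehicle wells; lower values mean less growth of the strain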
Details: growth OD

Measured: normalized growth

O=C(O)c1cc(=O)c2cccc(O)c2[nH]1
inactive: S. cerevisiae deletion strains, locus YJR075W, strain HOC1, hits give low values 0.974 | S. cerevisiae deletion strains, locus YKL009W, strain mrt4, hits give low values 0.965 | S. cerevisiae deletion strains, locus YKL068W, hits give low values 0.976 | S. cerevisiae deletion strains, locus YKL085W, strain MDH1 (second series), hits give low values 0.964 | S. cerevisiae deletion strains, locus YKL085W, strain MDH1, hits give low values 0.964 | S. cerevisiae deletion strains, locus YKL160W, strain elf1, hits give low values 1.05 | S. cerevisiae deletion strains, locus YKL190W, strain CNB1, hits give low values 0.982 | S. cerevisiae deletion strains, locus YKR001C, strain vps1, hits give low values 1 | S. cerevisiae deletion strains, locus YKR026C, strain gcn3, hits give low values 1.01 | S. cerevisiae deletion strains, locus YKR091W, strain srl3, hits give low values 1.01 | S. cerevisiae deletion strains, locus YLL001W, strain dnm1, hits give low values 1.02 | S. cerevisiae deletion strains, locus YLL026W, hits give low values 1.02 | S. cerevisiae deletion strains, locus YLL041C, strain sdh2, hits give low values 1 | S. cerevisiae deletion strains, locus YLR027C, strain aat2, hits give low values 0.996 | S. cerevisiae deletion strains, locus YLR039C, strain RIC1, hits give low values 0.968 | S. cerevisiae deletion strains, locus YLR058C, strain SHM2, hits give low values 0.987 | S. cerevisiae deletion strains, locus YLR102C, strain apc9, hits give low values 0.979 | S. cerevisiae deletion strains, locus YLR113W, strain HOG1, hits give low values 0.99 | S. cerevisiae deletion strains, locus YLR221C, strain rsa3, hits give low values 0.995 | S. cerevisiae deletion strains, locus YLR258W, strain gsy2, hits give low values 1.03 | S. cerevisiae deletion strains, locus YLR262C, strain YPT6 (second series), hits give low values 1.01 | S. cerevisiae deletion strains, locus YLR262C, strain YPT6, hits give low values 0.971 | S. cerevisiae deletion strains, locus YLR268W, strain sec22, hits give low values 0.916 | S. cerevisiae deletion strains, locus YLR320W, strain mms22, hits give low values 1.01 | S. cerevisiae deletion strains, locus YLR330W, strain CHS5, hits give low values 0.991 | S. cerevisiae deletion strains, locus YLR342W, strain FKS1 (second series), hits give low values 1.08 | S. cerevisiae deletion strains, locus YLR342W, strain FKS1, hits give low values 1.02 | S. cerevisiae deletion strains, locus YLR357W, strain rsc2, hits give low values 1.05 | S. cerevisiae deletion strains, locus YLR370C, strain arc18, hits give low values 1.04 | S. cerevisiae deletion strains, locus YLR371W, strain rom2, hits give low values 0.98 | S. cerevisiae deletion strains, locus YLR384C, strain iki3, hits give low values 1.02 | S. cerevisiae deletion strains, locus YLR418C, strain cdc73, hits give low values 1.03 | S. cerevisiae deletion strains, locus YML016C, strain PPZ1, hits give low values 1 | S. cerevisiae deletion strains, locus YML032C, strain rad52, hits give low values 0.961 | S. cerevisiae deletion strains, locus YML120C, strain ndi1, hits give low values 1.01 | S. cerevisiae deletion strains, locus YML124C, strain tub3, hits give low values 0.977 | S. cerevisiae deletion strains, locus YMR058W, strain fet3, hits give low values 1.02 | S. cerevisiae deletion strains, locus YMR078C, strain ctf18, hits give low values 0.991 | S. cerevisiae deletion strains, locus YMR125W, strain sto1, hits give low values 1.02 | S. cerevisiae deletion strains, locus YMR129W, hits give low values 1.02 | S. cerevisiae deletion strains, locus YMR205C, strain PFK2, hits give low values 1.02 | S. cerevisiae deletion strains, locus YMR223W, strain ubp8, hits give low values 1.03 | S. cerevisiae deletion strains, locus YMR231W, strain pep5, hits give low values 1.01 | S. cerevisiae deletion strains, locus YMR263W, strain SAP30, hits give low values 0.975 | S. cerevisiae deletion strains, locus YMR307W, strain GAS1, hits give low values 1.09 | S. cerevisiae deletion strains, locus YNL067W, strain RPL9B, hits give low values 0.967 | S. cerevisiae deletion strains, locus YNL071W, strain lat1, hits give low values 1.02 | S. cerevisiae deletion strains, locus YNL128W, strain TEP1, hits give low values 0.983 | S. cerevisiae deletion strains, locus YNL153C, strain GIM3, hits give low values 0.97 | S. cerevisiae deletion strains, locus YNL183C, strain NPR1, hits give low values 0.917 | S. cerevisiae deletion strains, locus YNL209W, strain ssb2, hits give low values 0.999 | S. cerevisiae deletion strains, locus YNL233W, strain BNI4, hits give low values 0.97 | S. cerevisiae deletion strains, locus YNL248C, strain rpa49, hits give low values 1.03 | S. cerevisiae deletion strains, locus YNL250W, strain rad50, hits give low values 0.967 | S. cerevisiae deletion strains, locus YNL271C, strain bni1, hits give low values 0.976 | S. cerevisiae deletion strains, locus YNL298W, strain CLA4, hits give low values 0.987 | S. cerevisiae deletion strains, locus YNL307C, strain MCK1, hits give low values 0.981 | S. cerevisiae deletion strains, locus YNL322C, strain KRE1 (second series), hits give low values 1.03 | S. cerevisiae deletion strains, locus YNL322C, strain KRE1, hits give low values 0.984 | S. cerevisiae deletion strains, locus YNR049C, strain mso1, hits give low values 1.02 | S. cerevisiae deletion strains, locus YNR052C, strain pop2, hits give low values 1 | S. cerevisiae deletion strains, locus YOL006C, strain TOP1, hits give low values 1.02 | S. cerevisiae deletion strains, locus YOL012C, strain htz1 0.728 | S. cerevisiae deletion strains, locus YOL147C, strain pex11, hits give low values 0.985 | S. cerevisiae deletion strains, locus YOR001W, strain rrp6, hits give low values 0.956 | S. cerevisiae deletion strains, locus YOR061W, strain CKA2, hits give low values 0.992 | S. cerevisiae deletion strains, locus YOR069W, strain VPS5, hits give low values 0.991 | S. cerevisiae deletion strains, locus YOR070C, strain gyp1, hits give low values 1.02 | S. cerevisiae deletion strains, locus YOR080W, strain dia2, hits give low values 1.01 | S. cerevisiae deletion strains, locus YOR083W, strain WHI5, hits give low values 1.05 | S. cerevisiae deletion strains, locus YOR106W, strain vam3, hits give low values 1.03 | S. cerevisiae deletion strains, locus YOR136W, strain idh2, hits give low values 0.99 | S. cerevisiae deletion strains, locus YOR144C, strain elg1, hits give low values 0.99 | S. cerevisiae deletion strains, locus YOR184W, strain ser1, hits give low values 0.972 | S. cerevisiae deletion strains, locus YOR231W, strain MKK1, hits give low values 0.982 | S. cerevisiae deletion strains, locus YOR265W, strain rbl2, hits give low values 1.01 | S. cerevisiae deletion strains, locus YOR270C, strain vph1, hits give low values 0.995 | S. cerevisiae deletion strains, locus YOR290C, strain snf2, hits give low values 1.06 | S. cerevisiae deletion strains, locus YOR316C, strain cot1, hits give low values 0.966 | S. cerevisiae deletion strains, locus YPL051W, strain arl3, hits give low values 1.04 | S. cerevisiae deletion strains, locus YPL055C, strain LGE1, hits give low values 0.951 | S. cerevisiae deletion strains, locus YPL078C, strain atp4, hits give low values 1.04 | S. cerevisiae deletion strains, locus YPL106C, strain sse1, hits give low values 1.03 | S. cerevisiae deletion strains, locus YPL240C, strain hsp82, hits give low values 1.01 | S. cerevisiae deletion strains, locus YPL241C, strain CIN2, hits give low values 0.982 | S. cerevisiae deletion strains, locus YPL256C, strain CLN2, hits give low values 0.965 | S. cerevisiae deletion strains, locus YPR119W, strain clb2, hits give low values 0.987 | S. cerevisiae deletion strains, locus YPR141C, strain kar3, hits give low values 0.97 | S. cerevisiae deletion strains, locus YPR163C, strain tif3, hits give low values 0.989 | S. cerevisiae deletion strains, locus YPR167C, strain met16, hits give low values 0.973 | S. cerevisiae deletion strains, strain wtn01, hits give low values 0.995 | S. cerevisiae strains, strain wild type, hits give low values 1
